Test results as given in PMC7862700, “An all-to-all approach to the identification of sequence-specific readers for epigenetic DNA modifications on cytosine”.

What was measured:
Test in all cases: DAPPL (digital affinity profiling via proximity ligation, sequencing); 10 mM Tris-HCl pH 7.5, 50 mM NaCl, 1 mM DTT, 4% glycerol, room temperature, 30 min; GST-TFs on glutathione beads, 16-mer random dsDNA library, 0.1% formaldehyde crosslink after washing; high values mean tight binding
FEV = target: T1, FEV (Homo sapiens, UniProt Q99581 1-238); conditions: protein: recombinant; tags: N-terminal GST; dsDNA, one strand shown
T1 sequence: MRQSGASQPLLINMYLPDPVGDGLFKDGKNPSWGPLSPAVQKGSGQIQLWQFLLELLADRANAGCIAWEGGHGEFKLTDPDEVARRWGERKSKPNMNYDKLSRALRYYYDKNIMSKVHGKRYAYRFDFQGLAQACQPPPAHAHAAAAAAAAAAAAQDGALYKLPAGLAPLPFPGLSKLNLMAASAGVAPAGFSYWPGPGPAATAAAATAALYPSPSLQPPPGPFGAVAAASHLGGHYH
Procedure, shortened: (§1)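 Human transcription factors fused to GST were expressed in yeast, captured on glutathione beads, given DNA barcodes and pooled with a GST-only negative control. Pools were incubated with 200 nmole of a 16-mer random double-stranded DNA library in Tris/NaCl/DTT/glycerol buffer at room temperature for 30 min. They were then washed, crosslinked with 0.1% formaldehyde, proximity-ligated (BsaI/T4 ligase, 1 h, 37 °C), PCR-amplified and sequenced on an Illumina NextSeq500. Binding signal is each 6-mer's read frequency for a factor divided by its frequency for the GST control.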

ETV5 = ETV5 (Homo sapiens, UniProt P41161 1-510); conditions: protein: recombinant; tags: N-terminal GST; dsDNA, one strand shown
Sequence of ETV5 (P41161 whole entry): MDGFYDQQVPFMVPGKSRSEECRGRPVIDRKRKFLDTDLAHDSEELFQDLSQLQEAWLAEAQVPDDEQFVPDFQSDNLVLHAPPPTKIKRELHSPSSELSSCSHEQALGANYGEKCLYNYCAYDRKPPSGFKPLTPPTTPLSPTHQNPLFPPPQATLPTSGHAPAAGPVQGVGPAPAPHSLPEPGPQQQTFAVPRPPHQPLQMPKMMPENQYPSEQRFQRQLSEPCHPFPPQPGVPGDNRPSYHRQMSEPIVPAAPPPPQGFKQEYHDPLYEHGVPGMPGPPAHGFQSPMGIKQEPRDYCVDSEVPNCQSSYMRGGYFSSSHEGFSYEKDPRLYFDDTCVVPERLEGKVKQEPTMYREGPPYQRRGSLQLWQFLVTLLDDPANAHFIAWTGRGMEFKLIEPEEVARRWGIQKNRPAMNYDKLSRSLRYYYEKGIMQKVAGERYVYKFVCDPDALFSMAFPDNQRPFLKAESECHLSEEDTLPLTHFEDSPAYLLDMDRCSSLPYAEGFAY
Procedure, shortened: as §1

HSF1 = HSF1 (Homo sapiens, UniProt Q00613 1-529); conditions: protein: recombinant; tags: N-terminal GST; chain copies: 3; dsDNA, one strand shown
Sequence of HSF1 (Q00613 whole entry): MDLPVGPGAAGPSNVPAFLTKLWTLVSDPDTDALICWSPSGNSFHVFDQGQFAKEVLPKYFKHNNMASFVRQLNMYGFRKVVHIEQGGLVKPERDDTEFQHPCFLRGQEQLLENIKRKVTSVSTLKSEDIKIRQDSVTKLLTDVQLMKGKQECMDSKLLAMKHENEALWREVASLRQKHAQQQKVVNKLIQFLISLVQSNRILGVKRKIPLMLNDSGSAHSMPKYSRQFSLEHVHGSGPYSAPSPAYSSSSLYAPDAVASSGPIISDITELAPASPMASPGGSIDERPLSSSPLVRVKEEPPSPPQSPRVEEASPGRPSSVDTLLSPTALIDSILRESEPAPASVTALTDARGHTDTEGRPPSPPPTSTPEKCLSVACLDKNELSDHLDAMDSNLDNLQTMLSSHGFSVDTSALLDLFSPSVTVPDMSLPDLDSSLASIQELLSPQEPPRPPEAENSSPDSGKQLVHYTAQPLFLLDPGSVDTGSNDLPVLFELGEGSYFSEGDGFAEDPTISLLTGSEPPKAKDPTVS
Procedure, shortened: as §1

SPIC = target: T2, SPIC (Homo sapiens, UniProt Q8N5J4 1-248); conditions: protein: recombinant; tags: N-terminal GST; dsDNA, one strand shown
T2 sequence: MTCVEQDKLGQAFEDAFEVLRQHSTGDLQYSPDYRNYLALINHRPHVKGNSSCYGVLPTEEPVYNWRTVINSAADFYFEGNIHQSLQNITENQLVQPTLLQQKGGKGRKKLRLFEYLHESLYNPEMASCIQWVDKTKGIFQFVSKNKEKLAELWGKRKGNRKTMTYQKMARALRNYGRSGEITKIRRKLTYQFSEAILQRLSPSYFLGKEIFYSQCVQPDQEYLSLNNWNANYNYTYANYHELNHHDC
Procedure, shortened: as §1

ELF4 = ELF4 (Homo sapiens, UniProt Q99607 1-663); conditions: protein: recombinant; tags: N-terminal GST; dsDNA, one strand shown
Sequence of ELF4 (Q99607 whole entry): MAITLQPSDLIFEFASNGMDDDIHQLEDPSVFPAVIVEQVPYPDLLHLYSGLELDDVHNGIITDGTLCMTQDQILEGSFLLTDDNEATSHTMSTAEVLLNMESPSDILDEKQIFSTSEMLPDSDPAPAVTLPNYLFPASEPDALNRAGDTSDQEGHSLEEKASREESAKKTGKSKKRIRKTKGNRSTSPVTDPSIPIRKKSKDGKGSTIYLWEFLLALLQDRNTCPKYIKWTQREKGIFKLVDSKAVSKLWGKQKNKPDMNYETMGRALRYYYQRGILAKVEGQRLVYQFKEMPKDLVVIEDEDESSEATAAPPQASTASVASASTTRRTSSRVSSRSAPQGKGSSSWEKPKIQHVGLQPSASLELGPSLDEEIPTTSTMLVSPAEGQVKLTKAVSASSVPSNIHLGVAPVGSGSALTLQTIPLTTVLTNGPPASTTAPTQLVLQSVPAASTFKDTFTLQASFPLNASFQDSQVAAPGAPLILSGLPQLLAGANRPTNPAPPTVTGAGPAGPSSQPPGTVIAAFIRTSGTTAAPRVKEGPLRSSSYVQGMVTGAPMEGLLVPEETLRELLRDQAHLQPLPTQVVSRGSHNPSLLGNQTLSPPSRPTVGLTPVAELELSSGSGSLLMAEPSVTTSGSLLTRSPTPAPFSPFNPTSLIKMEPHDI
Procedure, shortened: as §1

ELK4 = target: T3, ELK4 (Homo sapiens, UniProt P28324-2 1-405); conditions: protein: recombinant; tags: N-terminal GST; dsDNA, one strand shown
T3 sequence: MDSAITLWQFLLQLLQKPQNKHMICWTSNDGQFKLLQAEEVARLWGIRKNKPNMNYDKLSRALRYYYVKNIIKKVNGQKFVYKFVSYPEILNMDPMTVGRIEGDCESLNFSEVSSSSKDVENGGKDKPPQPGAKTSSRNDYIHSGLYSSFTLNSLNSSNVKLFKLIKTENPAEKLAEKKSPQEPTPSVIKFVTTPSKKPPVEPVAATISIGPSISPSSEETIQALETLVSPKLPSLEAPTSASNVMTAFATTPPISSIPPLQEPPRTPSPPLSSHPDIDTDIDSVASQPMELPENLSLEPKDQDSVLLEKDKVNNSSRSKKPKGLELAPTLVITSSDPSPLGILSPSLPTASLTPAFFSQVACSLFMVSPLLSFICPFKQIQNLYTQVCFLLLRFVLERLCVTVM
Procedure, shortened: as §1

ETV2 = target: T4, ETV2 (Homo sapiens, UniProt O00321 1-342); conditions: protein: recombinant; tags: N-terminal GST; dsDNA, one strand shown
T4 sequence: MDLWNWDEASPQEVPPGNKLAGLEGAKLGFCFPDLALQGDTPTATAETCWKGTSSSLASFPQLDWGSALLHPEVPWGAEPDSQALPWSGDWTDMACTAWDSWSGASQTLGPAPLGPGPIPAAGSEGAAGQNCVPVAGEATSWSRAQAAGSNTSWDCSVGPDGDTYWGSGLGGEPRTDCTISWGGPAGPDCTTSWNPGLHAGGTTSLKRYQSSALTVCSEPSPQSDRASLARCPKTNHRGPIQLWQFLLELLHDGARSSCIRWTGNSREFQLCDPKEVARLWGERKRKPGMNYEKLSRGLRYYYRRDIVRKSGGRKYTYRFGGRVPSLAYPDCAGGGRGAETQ
Procedure, shortened: as §1

ELF3 = target: T5, ELF3 (Homo sapiens, UniProt P78545 1-371); conditions: protein: recombinant; tags: N-terminal GST; dsDNA, one strand shown
T5 sequence: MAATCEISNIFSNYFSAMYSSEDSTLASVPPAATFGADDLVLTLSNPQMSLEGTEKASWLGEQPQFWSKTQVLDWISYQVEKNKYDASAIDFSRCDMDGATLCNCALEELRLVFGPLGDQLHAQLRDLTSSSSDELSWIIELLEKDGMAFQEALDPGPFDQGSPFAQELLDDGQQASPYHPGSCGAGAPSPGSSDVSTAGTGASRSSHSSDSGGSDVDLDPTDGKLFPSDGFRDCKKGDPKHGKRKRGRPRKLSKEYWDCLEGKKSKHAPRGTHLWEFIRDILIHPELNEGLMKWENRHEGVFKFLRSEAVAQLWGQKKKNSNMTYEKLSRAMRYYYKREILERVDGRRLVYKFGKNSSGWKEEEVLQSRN
Procedure, shortened: as §1

CRX = CRX (Homo sapiens, UniProt O43186 1-299); conditions: protein: recombinant; tags: N-terminal GST; dsDNA, one strand shown
Sequence of CRX (O43186 whole entry): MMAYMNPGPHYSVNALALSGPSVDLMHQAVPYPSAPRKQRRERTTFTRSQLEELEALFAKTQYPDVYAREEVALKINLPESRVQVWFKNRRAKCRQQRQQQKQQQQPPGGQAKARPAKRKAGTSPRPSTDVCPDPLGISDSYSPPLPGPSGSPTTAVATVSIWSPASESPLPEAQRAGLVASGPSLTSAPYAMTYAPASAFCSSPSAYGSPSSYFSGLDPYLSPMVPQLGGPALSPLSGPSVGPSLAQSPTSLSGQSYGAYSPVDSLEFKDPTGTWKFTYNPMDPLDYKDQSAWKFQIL
Procedure, shortened: as §1

ETV1 = ETV1 (Homo sapiens, UniProt P50549 1-477); conditions: protein: recombinant; tags: N-terminal GST; dsDNA, one strand shown
Sequence of ETV1 (P50549 whole entry): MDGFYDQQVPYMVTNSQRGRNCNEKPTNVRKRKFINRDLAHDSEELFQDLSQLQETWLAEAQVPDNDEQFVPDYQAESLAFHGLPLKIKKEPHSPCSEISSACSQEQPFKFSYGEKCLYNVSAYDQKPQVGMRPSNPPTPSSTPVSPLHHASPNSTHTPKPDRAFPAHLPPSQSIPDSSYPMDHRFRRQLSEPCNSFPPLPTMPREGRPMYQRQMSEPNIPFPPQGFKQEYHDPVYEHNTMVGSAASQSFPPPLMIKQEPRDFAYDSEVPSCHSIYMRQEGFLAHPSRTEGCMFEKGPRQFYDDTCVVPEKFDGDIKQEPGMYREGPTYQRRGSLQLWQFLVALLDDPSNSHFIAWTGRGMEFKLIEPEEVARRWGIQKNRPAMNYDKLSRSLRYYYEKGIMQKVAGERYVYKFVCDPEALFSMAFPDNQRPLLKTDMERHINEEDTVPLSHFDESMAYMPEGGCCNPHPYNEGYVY
Procedure, shortened: as §1

ERF = target: T6, ERF (Homo sapiens, UniProt P50548 1-548); conditions: protein: recombinant; tags: N-terminal GST; dsDNA, one strand shown
T6 sequence: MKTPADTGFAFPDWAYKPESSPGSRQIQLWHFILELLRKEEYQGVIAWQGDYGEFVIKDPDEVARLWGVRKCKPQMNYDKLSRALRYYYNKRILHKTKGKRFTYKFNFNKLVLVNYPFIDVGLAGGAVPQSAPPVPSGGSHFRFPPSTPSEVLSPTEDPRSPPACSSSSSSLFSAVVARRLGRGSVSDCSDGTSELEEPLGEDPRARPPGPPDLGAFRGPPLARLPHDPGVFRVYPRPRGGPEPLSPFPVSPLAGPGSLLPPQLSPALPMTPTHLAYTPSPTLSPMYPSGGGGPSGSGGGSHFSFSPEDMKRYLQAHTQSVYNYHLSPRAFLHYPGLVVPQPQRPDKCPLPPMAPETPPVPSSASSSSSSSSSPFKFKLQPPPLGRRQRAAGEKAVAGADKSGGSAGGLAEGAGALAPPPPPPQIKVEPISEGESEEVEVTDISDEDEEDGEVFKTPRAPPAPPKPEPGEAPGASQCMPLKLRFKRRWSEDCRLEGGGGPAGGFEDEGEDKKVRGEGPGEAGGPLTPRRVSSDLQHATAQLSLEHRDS
Procedure, shortened: as §1

ETV3L = target: T7, ETV3L (Homo sapiens, UniProt Q6ZN32 1-361); conditions: protein: recombinant; tags: N-terminal GST; dsDNA, one strand shown
T7 sequence: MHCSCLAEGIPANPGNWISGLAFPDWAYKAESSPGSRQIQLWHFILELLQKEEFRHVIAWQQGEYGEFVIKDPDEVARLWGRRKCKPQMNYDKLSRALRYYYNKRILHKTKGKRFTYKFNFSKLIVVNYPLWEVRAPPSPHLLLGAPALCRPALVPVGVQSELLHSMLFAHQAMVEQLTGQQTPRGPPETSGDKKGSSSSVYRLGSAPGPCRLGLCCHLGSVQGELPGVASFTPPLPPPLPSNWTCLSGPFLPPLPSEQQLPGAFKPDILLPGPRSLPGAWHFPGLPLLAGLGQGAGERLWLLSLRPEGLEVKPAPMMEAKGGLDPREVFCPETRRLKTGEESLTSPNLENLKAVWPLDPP
Procedure, shortened: as §1

ETS2 = target: T8, ETS2 (Homo sapiens, UniProt P15036 1-469); conditions: protein: recombinant; tags: N-terminal GST; dsDNA, one strand shown
T8 sequence: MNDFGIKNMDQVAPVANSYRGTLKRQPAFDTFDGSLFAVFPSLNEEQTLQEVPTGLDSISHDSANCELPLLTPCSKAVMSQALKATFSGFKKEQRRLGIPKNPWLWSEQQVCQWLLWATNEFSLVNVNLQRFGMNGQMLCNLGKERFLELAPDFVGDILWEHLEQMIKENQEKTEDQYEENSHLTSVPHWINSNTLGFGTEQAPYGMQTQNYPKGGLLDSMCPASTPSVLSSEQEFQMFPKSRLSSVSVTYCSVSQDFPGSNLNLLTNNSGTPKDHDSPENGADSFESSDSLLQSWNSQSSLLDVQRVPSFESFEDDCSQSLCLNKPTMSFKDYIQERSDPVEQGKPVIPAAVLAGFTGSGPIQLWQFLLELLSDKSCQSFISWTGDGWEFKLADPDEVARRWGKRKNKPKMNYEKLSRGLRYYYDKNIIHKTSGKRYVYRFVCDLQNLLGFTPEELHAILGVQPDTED
Procedure, shortened: as §1

SPDEF = target: T9, SPDEF (Homo sapiens, UniProt O95238 1-335); conditions: protein: recombinant; tags: N-terminal GST; dsDNA, one strand shown
T9 sequence: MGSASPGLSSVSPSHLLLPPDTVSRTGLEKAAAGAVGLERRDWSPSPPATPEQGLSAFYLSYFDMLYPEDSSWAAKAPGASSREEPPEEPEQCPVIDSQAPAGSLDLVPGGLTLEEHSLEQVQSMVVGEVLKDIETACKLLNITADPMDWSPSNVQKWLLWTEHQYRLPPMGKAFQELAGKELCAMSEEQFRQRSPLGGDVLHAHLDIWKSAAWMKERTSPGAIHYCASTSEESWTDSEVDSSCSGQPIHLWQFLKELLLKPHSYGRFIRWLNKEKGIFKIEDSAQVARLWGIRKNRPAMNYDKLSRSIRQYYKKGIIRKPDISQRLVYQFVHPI
Procedure, shortened: as §1

ETV7 = target: T10, ETV7 (Homo sapiens, UniProt Q9Y603 1-341); conditions: protein: recombinant; tags: N-terminal GST; dsDNA, one strand shown
T10 sequence: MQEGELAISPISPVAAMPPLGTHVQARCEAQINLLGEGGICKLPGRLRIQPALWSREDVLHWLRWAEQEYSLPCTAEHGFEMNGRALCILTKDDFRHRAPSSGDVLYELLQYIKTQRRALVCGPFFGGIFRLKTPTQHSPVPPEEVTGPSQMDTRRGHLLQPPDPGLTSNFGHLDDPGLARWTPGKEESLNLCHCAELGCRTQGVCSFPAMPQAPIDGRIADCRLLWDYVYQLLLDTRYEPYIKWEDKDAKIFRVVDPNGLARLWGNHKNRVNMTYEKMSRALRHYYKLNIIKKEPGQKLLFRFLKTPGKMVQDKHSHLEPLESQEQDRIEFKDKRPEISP
Procedure, shortened: as §1

ELF5 = target: T11, ELF5 (Homo sapiens, UniProt Q9UKW6-2 1-255); conditions: protein: recombinant; tags: N-terminal GST; dsDNA, one strand shown
T11 sequence: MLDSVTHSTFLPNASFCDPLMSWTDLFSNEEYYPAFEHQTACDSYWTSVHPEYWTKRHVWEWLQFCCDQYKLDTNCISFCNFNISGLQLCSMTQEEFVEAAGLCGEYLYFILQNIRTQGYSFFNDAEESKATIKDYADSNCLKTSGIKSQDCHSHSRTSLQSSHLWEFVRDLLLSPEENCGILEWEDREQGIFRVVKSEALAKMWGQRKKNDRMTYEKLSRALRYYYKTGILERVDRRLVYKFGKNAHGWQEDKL
Procedure, shortened: as §1

ETV3 = target: T12, ETV3 (Homo sapiens, UniProt P41162-2 1-143); conditions: protein: recombinant; tags: N-terminal GST; dsDNA, one strand shown
T12 sequence: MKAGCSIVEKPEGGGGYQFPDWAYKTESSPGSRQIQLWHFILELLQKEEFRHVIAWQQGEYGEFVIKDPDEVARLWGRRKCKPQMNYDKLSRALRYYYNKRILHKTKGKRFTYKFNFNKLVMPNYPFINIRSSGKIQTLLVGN
Procedure, shortened: as §1

ETV6 = ETV6 (Homo sapiens, UniProt P41212 1-452); conditions: protein: recombinant; tags: N-terminal GST; dsDNA, one strand shown
Sequence of ETV6 (P41212 whole entry): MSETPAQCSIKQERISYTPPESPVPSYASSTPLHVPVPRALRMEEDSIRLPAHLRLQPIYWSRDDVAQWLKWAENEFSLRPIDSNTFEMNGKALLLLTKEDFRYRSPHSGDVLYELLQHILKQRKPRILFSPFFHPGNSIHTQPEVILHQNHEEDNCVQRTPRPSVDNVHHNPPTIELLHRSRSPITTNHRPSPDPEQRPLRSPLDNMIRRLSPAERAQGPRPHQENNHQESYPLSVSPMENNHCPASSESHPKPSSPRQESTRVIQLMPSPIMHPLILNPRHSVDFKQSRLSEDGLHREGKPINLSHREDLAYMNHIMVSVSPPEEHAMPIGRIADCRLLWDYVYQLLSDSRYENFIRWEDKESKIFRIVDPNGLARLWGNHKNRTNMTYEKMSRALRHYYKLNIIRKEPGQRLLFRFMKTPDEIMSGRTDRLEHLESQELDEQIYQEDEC
Procedure, shortened: as §1

In the case of AATTCG, the binding signal (FEV) is reported as 1.26 fold enrichment (6-mer frequency, TF over GST control), the binding signal (ETV5) is reported as 1.31 fold enrichment (6-mer frequency, TF over GST control) and the binding signal (HSF1) is reported as 1.76 fold enrichment (6-mer frequency, TF over GST control). For the same sequence, the binding signal (SPIC) was 1.43 fold enrichment (6-mer frequency, TF over GST control), the binding signal (ELF4) was 1.26 fold enrichment (6-mer frequency, TF over GST control) and the binding signal (ELK4) was 1.23 fold enrichment (6-mer frequency, TF over GST control). The binding signal (ETV2) was 1.19 fold enrichment (6-mer frequency, TF over GST control), the binding signal (ELF3) was 1.3 fold enrichment (6-mer frequency, TF over GST control) and the binding signal (CRX) was 1.57 fold enrichment (6-mer frequency, TF over GST control). For the same sequence, the binding signal (ETV1) was 1.18 fold enrichment (6-mer frequency, TF over GST control), the binding signal (ERF) was 1.38 fold enrichment (6-mer frequency, TF over GST control) and the binding signal (ETV3L) was 1.38 fold enrichment (6-mer frequency, TF over GST control). For the same sequence, the binding signal (ETS2) was 1.23 fold enrichment (6-mer frequency, TF over GST control), the binding signal (SPDEF) was 1.25 fold enrichment (6-mer frequency, TF over GST control) and the binding signal (ETV7) was 1.32 fold enrichment (6-mer frequency, TF over GST control). The binding signal (ELF5) was 1.2 fold enrichment (6-mer frequency, TF over GST control), the binding signal (ETV3) was 1.29 fold enrichment (6-mer frequency, TF over GST control) and the binding signal (ETV6) was 1.24 fold enrichment (6-mer frequency, TF over GST control).
